TIM10 inh: inhibits growth of TIM10 yeast strain; S. cerevisiae TIM10 strain growth, BacTiter-Glo luminescence, 24 h; inhibition, % at 10 µM; actives 1.4% (n = 330,000);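 active means inhibition of 40% or more at the single tested concentration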;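 further: wild-type TIM10 isogenic control strain grown at permissive 25 °C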
NALP1 yeast inh: NALP1 inhibition | actives 0.61% (n = 280,000) | S. cerevisiae NALP1/ASC/caspase-1 growth, X-gal OD620, 72 h | AID 2071 | inhibition, % at 10 µM; in the data active means inhibition mostly above about 24%, no sharp cut-off; inactive means mostly below about 32%
tim10-1 inh: growth inhibitors of tim10-1 mutant yeast | S. cerevisiae tim10-1 ts strain growth, BacTiter-Glo, 24 h | inhibition, % at 20 µM | actives 2.2% (n = 330,000);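 active means inhibition of at least 40%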;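 further: mutant grown at 25 °C; 0% = DMSO wells with yeast and 100% = wells holding no yeast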
tim23-1 inh: inhibits growth of tim23-1 mutant yeast | S. cerevisiae tim23-1 growth, BacTiter-Glo luminescence, 24 h | inhibition, % at 20 µM | actives 1.3% (n = 330,000);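 active means growth inhibition of the mutant yeast at or above 50%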;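 further: temperature-sensitive mutant grown at 25 °C; plate controls were DMSO-treated mutant yeast for no effect and medium wells lacking yeast for full effect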
NALP3 yeast inh: NALP3 inhibition in yeast; Yeast reconstituted NLRP3/ASC/caspase-1, beta-gal luminescence, 24 h; inhibition, % at 10 µM; actives 0.39% (n = 330,000); AID 2825;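 active means inhibition of 50% or more; inactive means inhibition below 50%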;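 further: plate controls were induced DMSO wells for no effect and uninduced yeast grown without galactose for full effect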
PfHsp90 yeast 2: growth inhibition of yeast expressing Plasmodium Hsp90; inhibition, % at 9.4 µM; S. cerevisiae expressing PfHsp90, BacTiter-Glo ATP, 48 h; yeast lacking PDR1 and PDR3 efflux regulators; AID 504621; actives 0.32% (n = 310,000);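 active means every replicate shows inhibition above about 80%, whatever the replicate mean, limit read from the data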;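 further: 0% = DMSO neutral controls and 100% = 20 µM radicicol positive controls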
tim10-1 confirm: tim10-1 yeast growth inhibition, confirmed. shares compounds with tim10-1 inh. S. cerevisiae tim10-1 ts strain growth, BacTiter-Glo, 24 h. inhibition, % at 20 µM. AID 463213. actives 56% (n = 7,400);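 active means inhibition of yeast growth at or above a set limit in either of two repeat tests at 20 µM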;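 further: tim10-1 mutant grown at permissive 25 °C to find synthetic lethal compounds; 0% = DMSO yeast wells and 100% = medium wells without yeast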
TIM10 conf: confirmation of TIM10 yeast growth inhibitors; shares compounds with TIM10 inh; actives 63% (n = 4,600); inhibition, % at 10 µM; S. cerevisiae tim10 strain growth, BacTiter-Glo luminescence, 24 h; AID 463215;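 active means inhibition of yeast growth at or above a set limit in either of two replicates at 10 µM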;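 further: this counterscreen used the strain with wild-type TIM10; 0% = yeast with DMSO and 100% = medium wells lacking yeast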
tim23-1 conf: tim23-1 yeast growth inhibition, confirmed; AID 463218; actives 83% (n = 4,400); shares compounds with tim23-1 inh; inhibition, % at 20 µM; S. cerevisiae tim23-1 growth, BacTiter-Glo luminescence, 24 h;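 active means inhibition above about 39% in either of two replicate wells at 20 µM, limit read from the data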;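 further: temperature-sensitive tim23-1 mutant grown at 25 °C; 0% = DMSO wells with yeast and 100% = medium wells without yeast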
* = called active by the depositor; · = no result shown. Shown are actives, neighbours in structure and some others; about 4.1% of the full set was active somewhere.

SMILES	TIM10 inh	NALP1 yeast inh	tim10-1 inh	tim23-1 inh	NALP3 yeast inh	PfHsp90 yeast 2	tim10-1 confirm	TIM10 conf	tim23-1 conf
CN(C)CCCN(C(=O)COc1ccccc1)c1nc2ccc(Cl)cc2s1	20	-7	23	23	11	-29	·	·	·
CCOC(=O)CNc1c(-c2ccccc2)nc2ccc(Cl)cn12	40*	25	40*	51*	18	73	33*	2	51*
CCC(C(=O)O/N=C(\N)c1ccccc1)c1ccccc1 (centres undefined)	54*	26	56*	56*	-3	-31	53*	49*	43*
C=CCN(CC=C)C(=S)NC(=O)Cc1cccc2ccccc12	37	-6	39	35	-1	-2	·	·	·
C=CCOc1ccc2c(c1)C(=NO)c1cc(OCC=C)ccc1-2	-19	5	0	21	28	-15	·	·	·
COc1cccc(C(=O)NC(=S)Nc2ccccc2N2CCOCC2)c1	39	16	44*	53*	18	16	30*	·	46*
O=C(Oc1cccc2ccccc12)c1ccccc1	·	·	·	·	·	-7	·	·	·
COc1cnc(-c2ccccn2)nc1N(C)c1ccccc1	23	18	-31	10	25	11	·	·	·
COc1cc(OC)cc(C(=O)NCC(=O)OCC(=O)Nc2ccc(C)c(S(=O)(=O)N3CCOCC3)c2)c1	10	·	18	8	14	·	·	·	·
Cc1ccc(S/C=C\C(=O)c2ccccc2)cc1	44*	10	49*	58*	26	6	46*	55*	62*
C=CCNC(=O)/C(C#N)=C/c1ccccc1[N+](=O)[O-]	50*	26	46*	56*	-6	-6	48*	25	46*
COc1cc(NC(=S)Nc2ccc(Br)cc2Cl)c(OC)cc1Cl	36	6	39	21	18	-11	·	·	·
NC(=NC(=O)c1ccc(OCC(F)(F)F)nc1)c1ccc(Cl)cc1	18	·	68*	56*	14	-4	48*	·	42*
N#CCCN1CCC(NC(=O)OCc2ccccc2)CCC1=O (centres undefined)	3	13	-9	3	4	-2	·	·	·
N/C(Cc1ccc([N+](=O)[O-])cc1)=N\OC(=O)c1ccc2ccccc2c1	90*	30	54*	81*	28	15	47*	89*	92*
FC(F)(F)c1cccc(Oc2nc(-c3ccccc3)nnc2C(F)(F)F)c1	46*	9	54*	55*	8	·	48*	38*	46*
CC1(C)O[C@@H]2[C@H](O1)[C@@H](CO)O[C@H]2n1cnc2c(N)ncnc21	-8	·	-10	-2	13	27	·	·	·
CC(=C/C(=O)O)/C=C/c1ccc([N+](=O)[O-])cc1	·	13	·	·	·	2	·	·	·
Cc1ccc(C)c2c1[nH]c1ccc([N+](=O)[O-])cc12	39	13	50*	68*	12	-36	31*	·	51*
COc1ccc(CC(=O)NC2CCS(=O)(=O)C2)cc1 (centres undefined)	-5	·	0	2	12	·	·	·	·
CN(Cc1ccc(C(C)(C)C)cc1)C(=O)Cc1ccc(S(=O)(=O)N2CCOCC2)s1	21	·	29	31	3	4	·	·	·
COc1ccc(-c2n[nH]c(=S)n2-c2ccc(C)cc2C)cc1	31	-3	39	43	22	6	·	·	·
COc1ccc(C2(c3ccc(OC)cc3)NC(=O)N(CC(=O)NC3(C#N)CCCCC3)C2=O)cc1	5	·	12	15	13	-2	·	·	·
Brc1ccc(C2=CC(c3cccs3)n3ncnc3N2)cc1 (centres undefined)	36	-7	50*	52*	23	7	38*	·	54*
C=CCn1c(SCC(=O)N(CC)C2CCS(=O)(=O)C2)nc2scc(-c3ccccc3)c2c1=O (centres undefined)	·	·	·	·	·	20	·	·	·
SMILES	TIM10 inh	NALP1 yeast inh	tim10-1 inh	tim23-1 inh	NALP3 yeast inh	PfHsp90 yeast 2	tim10-1 confirm	TIM10 conf	tim23-1 conf
Cc1cccc(/C(N)=N/OC(=O)Cc2cccc3ccccc23)c1	76*	2	62*	54*	20	-3	69*	79*	60*
Nc1c(N(Cc2ccco2)C(=O)c2cccc(Cl)c2)c(=O)[nH]c(=O)n1Cc1ccccc1	-1	·	2	4	20	-6	·	·	·
Cc1cc(C)nc(/N=c2/ssnc2Cl)c1	77*	-4	81*	91*	44	·	83*	95*	68*
CC(C)CN1C(=O)/C(=C(/C#N)C(=O)NC2CCCCC2)c2ccccc21	79*	0	72*	64*	-3	·	71*	79*	50*
O=C1/C(=C\c2ccncc2)CCc2ccccc21	60*	·	65*	72*	21	22	62*	62*	39
N#C/C(=C\c1ccccc1[N+](=O)[O-])C(=O)NCc1ccccc1	46*	14	49*	71*	12	3	54*	51*	74*
N#CC(c1cccc(Cl)c1)c1ccc2c(C(F)(F)F)cc(C(F)(F)F)nc2n1 (centres undefined)	75*	24	88*	79*	12	16	70*	65*	72*
O=S(=O)(c1ccc2nc(Nc3ccccc3)ccc2c1)N1CCCCC1	23	12	50*	50*	-13	-5	30	·	42*
COc1cccc(NC(=O)CN(C)CC(=O)Nc2ccc(C)c([N+](=O)[O-])c2)c1	-14	3	-44	-13	28	0	·	·	·
CCOC(=O)c1ccc(NC(=O)c2ccc(CN3CCOCC3)cc2)cc1	-22	41	-15	7	12	-3	·	·	·
COc1ccc(Cc2nc3ccc(C(=O)N(C)CCc4cnn(C)c4)cc3o2)cc1OC	12	28	-6	3	7	-10	·	·	·
O=C1NN=C(c2ccc(Cl)cc2)CC1c1cccc(Cl)c1 (centres undefined)	7	-4	41*	56*	10	·	27	·	54*
Cc1cnc(C(=O)NCC(=O)Nc2ccccc2Br)cn1	-20	·	-4	-9	2	·	·	·	·
COc1ccc(/C=C/C=C2\N=C(SC)SC2=O)cc1	57*	7	51*	72*	-2	14	38*	-2	22

Bioassay records: PubChem BioAssay, several laboratories
